A selection: hits, their analogues and other compounds. The true share with any hit is near 0.85%.
pAkt inh – inhibitors of Akt phosphorylation. Neuro2A IGF-stimulated pAkt S473 HTRF, 20 min; hits give low values. activity change, % for hits at 50 µM. 360,000 compounds, 0.32% hits; in the data active means activity change below about -80%; inconclusive means mostly about -51% to -80%
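Single-point screen (50 µM final compound) in Neuro2A cells stimulated 20 min with 6 nM IGF at 37 deg C. After lysis, Ser473-phosphorylated Akt read by HTRF (ex 330 nm, em 615/665 nm) as the 665/615 ratio.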
Mm-Cpn inhibitor – inhibitors of Methanococcus maripaludis chaperonin TRiC (MmCpn) | purified Mm-Cpn ATPase, ADP Transcreener TR-FRET | Potency, µM (series often up to 76.9 µM), hits mostly inhibitors | 330,000 compounds, 0.031% hits | AID 504842; further: nearly all actives have a fitted effect of over 80% in size
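ATPase read-out: TR-FRET ADP immunoassay (anti-ADP Eu cryptate vs ADP-d2), ex 320 nm, em 590/665 nm; signal drops as ADP forms. Enzyme 25 nM, ATP 10 uM, 30 min at 37°C after 10 min compound preincubation.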
CCT modulator – modulators of cytosolic chaperonin (CCT/TRiC) activity; 360,000 compounds, 0.3% hits; AID 651819; purified chaperonin ATPase assay, HTRF ADP detection, 30 min; activity change, % (concentration not given with the values), hits read low; in the data active means activity change below about -30%
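Nucleotide hydrolysis assay: TRiC at 20–40 nM final (set by batch activity) with 10 uM ATP, 30 min at 37 °C, in presence of 76 uM compound. Detection by competitive ADP HTRF, 30 min ambient.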
IDH1 R132H inh – human IDH1 R132H inhibition; Potency, µM (top dose mostly 76.6 µM), hits mostly inhibitors; O75874; 390,000 compounds, 0.093% hits; IDH1-R132H enzyme, NADPH consumption, diaphorase/resazurin fluorescence; further: nearly all actives have a fitted effect of over 65% in size
Target sequence (O75874 whole entry R132H, stated change not applied): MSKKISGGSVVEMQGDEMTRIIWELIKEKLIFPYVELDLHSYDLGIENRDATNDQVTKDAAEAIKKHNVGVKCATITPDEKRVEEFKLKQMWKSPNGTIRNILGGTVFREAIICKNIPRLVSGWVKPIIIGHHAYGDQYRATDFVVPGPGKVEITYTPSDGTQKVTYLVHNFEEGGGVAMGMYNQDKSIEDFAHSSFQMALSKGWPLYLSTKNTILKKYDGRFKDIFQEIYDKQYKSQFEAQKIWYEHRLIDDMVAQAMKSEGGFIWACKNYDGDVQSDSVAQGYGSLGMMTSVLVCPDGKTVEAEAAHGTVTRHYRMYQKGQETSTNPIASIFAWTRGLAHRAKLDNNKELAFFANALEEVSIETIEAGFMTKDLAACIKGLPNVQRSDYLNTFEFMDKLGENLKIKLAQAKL
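IDH1-R132H (0.5 ug/mL) preincubated 30 min with compound, then NADPH (0.016 mM) and alpha-KG (2 mM) added; 80 min at RT, pH 7.5. Remaining NADPH coupled via diaphorase/resazurin to fluorescence (540/590 nm); concentration-response curves normalized to no-enzyme control.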
GLS inhibitor – glutaminase GLS (human) inhibition | Potency, µM (doses to about 45.5 µM), actives largely listed as inhibitors | O94925 | 410,000 compounds, 0.21% hits | GLS enzymatic activity, qHTS titration
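Coupled fluorescence readout: glutamate oxidase/HRP/Amplex Red detect glutamate formed by hKGA from L-glutamine (1 mM solution added). Buffer 45 mM KH2PO4 pH 8.2, 0.02% Tween-20; reads at t0 and 30 min RT.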
Glioma ERSR ind – inducers of ER stress response in human glioma cells; U87-MG GRP78 promoter luciferase reporter, 16 h; Potency, µM, usual class: activators; 420,000 compounds, 0.02% hits; AID 602332; further: series mostly up to about 76 µM; nearly all actives have a fitted effect of over 35% in size
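ERSR induction read as luciferase luminescence (Bright-Glo, 10 min at room temperature) in stably transfected human U87-MG glioma cells exposed to compounds for 16 h, using GRP78 as sensor.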
Of the large screens only hits and unclear results are named; the others gave an inactive call. Unless noted, the call rests on the fitted dose curve; in most records, active means well fitted curve in the direction sought with a large enough effect; inconclusive means small, poorly fitted or top-dose-only effect, or another doubt; inactive means no such curve, though single readings can be large; an effect the other way counts as inactive or inconclusive.

COc1ccccc1-c1ccnc(-n2ncc(C(=O)NC(c3cccnc3)C(F)(F)F)c2C)n1 (configuration not stated)	none (no result: pAkt inh, Mm-Cpn inhibitor, CCT modulator, IDH1 R132H inh, GLS inhibitor)
COC(=O)c1cc(CNC(=O)c2ccccn2)cc(NC(=O)c2ccccc2OC)c1	none (no result: pAkt inh, Mm-Cpn inhibitor, CCT modulator, IDH1 R132H inh, GLS inhibitor)
COc1ccc(-c2nn3c(COc4ccccc4)nnc3s2)cc1OC	pAkt inh -117%
COc1ccccc1NC(=O)CSc1nnc(Cc2cccn2C)n1CCc1ccccc1	pAkt inh -83%
CN1CCN(S(=O)(=O)c2ccc(NC(=O)c3cccs3)cc2)CC1	pAkt inh -102% (no result: Mm-Cpn inhibitor)
Cc1noc(C)c1CSc1nnc(C)c(=O)[nH]1	pAkt inh -108%
Cc1ccc(C)c(S(=O)(=O)NCCN2CCOCC2)c1	CCT modulator -31
CCOC(=O)CN1N=C(/C=C/c2ccc(OCC)cc2)CCC1=O	none
Cc1ccc(/C=N/Nc2cc(C)nc(NCc3ccccc3)n2)cc1	none
Cc1cc(C)cc(N(C(=O)CNC(=O)c2ccco2)C(C(=O)NC2CCCC2)c2cccnc2)c1 (configuration not stated)	none
CCC1C(=O)NCCN1Cc1ccc2c(c1)CN(Cc1ccc(OC)c(OC)c1)CCO2 (configuration not stated)	none (no result: pAkt inh, Mm-Cpn inhibitor, CCT modulator, IDH1 R132H inh, GLS inhibitor)
Cc1ncc2c(c1CNC(=O)c1cncs1)CCN(C(=O)c1cc(F)c(F)cc1F)C2	none (no result: pAkt inh, Mm-Cpn inhibitor, CCT modulator, IDH1 R132H inh, GLS inhibitor)
O=C1NC[C@H](CC2CCCCC2)N(CCc2cccc3ccccc23)C1=O	none (no result: Mm-Cpn inhibitor, IDH1 R132H inh, Glioma ERSR ind)
Cc1ccc(S(=O)(=O)CCC(=O)OCC(=O)NCc2ccc(F)cc2)cc1	none (no result: Mm-Cpn inhibitor)
COc1ccc(-c2ccnc(-n3ncc(C(=O)NCc4ccon4)c3C3CC3)n2)cc1F	none (no result: pAkt inh, Mm-Cpn inhibitor, CCT modulator, IDH1 R132H inh, GLS inhibitor)
COc1ccc(N(C(=O)c2ccco2)C(C(=O)NC2CCCC2)c2ccc(N(C)C)cc2)cc1 (configuration not stated)	none
CCOC(=O)c1c(-c2ccccc2)nc2ccccn12	none
N#CC1=C(S)N(c2ccccc2)C(c2ccc(-c3cccc(Cl)c3)o2)NC1=O (configuration not stated)	IDH1 R132H inh 41µM
O=C(O)c1ccc(-n2cccc2/C=C2/SC(=O)N(CC(=O)N3CCCC3)C2=O)cc1	GLS inhibitor 16µM
N#Cc1cnc2sc3ccccc3n2c1=N	pAkt inh -118%
O=C(ONC(=O)C1C2C=CC(C2)C1C(=O)NOC(=O)c1ccccc1)c1ccccc1 (configuration not stated)	GLS inhibitor 13µM (no result: Mm-Cpn inhibitor)
COc1ccc(-c2csc(NC(=O)c3ccc(S(=O)(=O)N4CCc5ccccc5C4)cc3)n2)c(OC)c1	Mm-Cpn inhibitor 50µM
CCOc1cccc(CNCc2ccc(C(=O)O)cc2)c1	CCT modulator -70
COc1ccccc1C1CN(Cc2c(C)nc3sccn23)Cc2ccccc2O1 (configuration not stated)	none (no result: pAkt inh, Mm-Cpn inhibitor, CCT modulator, IDH1 R132H inh, GLS inhibitor)
O=C(Nc1ccc2c(c1)OCCO2)c1oc2ccccc2c1NC(=O)C1CC1	CCT modulator -45
COc1ccc(-c2nc3ccccc3o2)cc1NC(=O)CSc1ccc(Cl)cc1	CCT modulator -90
CCC(=O)Nc1ccccc1C(=O)OCc1ccc(C(=O)c2ccccc2)cc1	none
CC(=O)c1ccc(OCc2cc(C(=O)N3CCC(c4ccncc4)CC3)no2)cc1	CCT modulator -49
N/C(=N\OC(=O)/C=C/c1ccccc1)c1ccccn1	none
COc1ccccc1C1CN(CC(=O)N[C@H]2CCCCNC2=O)Cc2ccccc2O1 (some centres not stated)	none (no result: pAkt inh, Mm-Cpn inhibitor, CCT modulator, IDH1 R132H inh, GLS inhibitor)
CCC(C)NS(=O)(=O)c1ccc(OCC(=O)Nc2ccc(F)cc2F)cc1 (configuration not stated)	pAkt inh -111%
Cc1cc(C(=O)NCc2nc(-c3cccc(NC(=O)c4cc(C)oc4C)c3)oc2C)nc(C)n1	none (no result: pAkt inh, Mm-Cpn inhibitor, CCT modulator, IDH1 R132H inh, GLS inhibitor)
COCc1nn2c(N)c(-c3ccccc3)cnc2c1-c1ccccc1	CCT modulator -44
CN(C)c1cccc(C(=O)NCC2Cc3cccc(-c4cncnc4)c3O2)c1 (configuration not stated)	none (no result: pAkt inh, Mm-Cpn inhibitor, CCT modulator, IDH1 R132H inh, GLS inhibitor)
CC(NC(=O)c1ccc(S(=O)(=O)N(C)C)cc1)c1ccccc1 (configuration not stated)	pAkt inh -90%
Cc1c(C(=O)OCC(=O)c2c(N)n(CC(C)C)c(=O)n(C)c2=O)oc2ccccc12	none
Cc1ccc(CNC(=O)CCS(=O)(=O)c2ccc(Br)cc2)cc1	GLS inhibitor 11µM
Cc1c(C(=O)c2ccccc2)c2ccccn2c1CCc1ccccn1	CCT modulator -70
Cc1ccc(CNc2nc(CN3CCCCC3c3cccnc3)nc3ccccc23)o1 (configuration not stated)	none (no result: pAkt inh, Mm-Cpn inhibitor, CCT modulator, IDH1 R132H inh, GLS inhibitor)
COc1cc(-c2cnc3ccccc3c2)cc2c1OCCN(C(=O)CCn1nc(C)cc1C)C2	none (no result: pAkt inh, Mm-Cpn inhibitor, CCT modulator, IDH1 R132H inh, GLS inhibitor)
Fc1cccc(Cl)c1CNc1ccc(N2CCCC2)cc1	GLS inhibitor 7.9µM
O=C(N/N=C/c1ccc(O)cc1O)c1ccncc1	GLS inhibitor 13µM
N#CC(C(=O)NCc1ccccc1)c1nc2ccccc2nc1N1CCCC1 (configuration not stated)	pAkt inh -84%
O=C(/C=C/c1ccccc1)c1ccccn1	pAkt inh -119%, Glioma ERSR ind inconclusive
Cc1ccc(C(=O)N2CCOc3ccc(CN4CCN(Cc5ccccn5)CC4)cc3C2)cc1	none (no result: pAkt inh, Mm-Cpn inhibitor, CCT modulator, IDH1 R132H inh, GLS inhibitor)
CCOC(=O)CN1N=C(/C=C/c2ccccc2)CCC1=O	CCT modulator -48 (no result: Mm-Cpn inhibitor)
Cc1ccc(C(=O)NCCn2c(C)cc3ccccc32)cc1C	none (no result: pAkt inh, Mm-Cpn inhibitor, CCT modulator)
O=C(O)c1ccc(N2Cc3ccccc3C2)cc1O	GLS inhibitor 4µM
CCn1c(C)cc2c(c1=O)C(c1ccncc1)C(C#N)=C(N)O2 (configuration not stated)	none

From PubChem BioAssay
